ANO1 activ: activates or potentiates the mouse TMEM16A chloride channel | AID 623877 | HEK293 TMEM16A/YFP-H148Q/I152L, iodide quench fluorescence; stronger effect = lower value | hit rate 0.3% among 340,000 | Q8BHY3 | B-score at 10 µM;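 active = fluorescence-ratio B-score plate-corrected deviation score at least 3 library SD below zero, with starting fluorescence score within 5 deviations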;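 also: channel opened by trigger with iodide after compound preincubation; score built on the fluorescence ratio of max minus min over baseline; more negative score means more quench and so TMEM16A activation or potentiation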
TMEM16A inh: mouse TMEM16A channel inhibition, primary screen. Q8BHY3. HEK293 TMEM16A/YFP iodide influx fluorescence, ionomycin. normalized B-score (activity score, 25-100; higher = stronger inhibition) at 10 µM. hit rate 1.2% among 310,000;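 active = ratio plate-corrected score three or more library SD toward inhibition, starting fluorescence score within five deviations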;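 also: score derived from kinetic fluorescence span divided by baseline fluorescence per well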
CHT PAM: allosteric activators of human choline transporter CHT; Q9GZV3; CHT-expressing cells, membrane potential dye, choline EC20; stronger effect = higher value; LV-AA mutant CHT in HEK293 cells; B-score at 10 µM; hit rate 0.49% among 310,000; AID 488977;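 active = initial fluorescence not abnormally high and integrated response B-score, plate-corrected, over 3 SD above library mean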
CHT inh: inhibits the human high affinity choline transporter; CHT-expressing cells, membrane potential dye, choline response; stronger effect = lower value; B-score at 10 µM; hit rate 0.86% among 310,000; AID 488975;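 active = B-score over 3 SD under the library average, and starting fluorescence ratio not unusually high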;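 also: choline stimulus applied at its EC90 after an EC20 pre-addition; B-score computed on integrated fluorescence ratio after choline addition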
Active calls of the source: *; i = inactive; nt = no result given. Only some compounds are listed: those with a hit (about 2.4% of all), similar ones and a draw of the others.

SMILES | ANO1 activ | TMEM16A inh | CHT PAM | CHT inh
Cc1ccc2sc(NNC(=O)c3cc(=O)c4ccccc4o3)nc2c1C | i | 100* | i | i
O=C(N/N=C/c1cc(Br)c(O)c(Br)c1)c1cc2c(ccc3ccccc32)o1 | i | 100* | i | i
COCCNC(=O)Cn1ncc2ccsc2c1=O | -11* | i | i | i
O=[N+]([O-])c1cccc(NC(=S)NCCc2ccccc2)c1 | i | 100* | i | i
C#CCOCCOCCOCCNc1nc(N2CCN(C(=O)CCCCCCCCCCNC(=O)[C@H](CCCCN)n3cc(C)nn3)CC2)nc(N2CCN(C(=O)CCCCCCCCCCNC(=O)[C@H](CCCN=C(N)N)n3cc(C[C@@H](C)CC)nn3)CC2)n1 | nt | 100* | i | i
CCOc1ccc(S(=O)(=O)Nc2ccc(F)cc2)c(C)c1C | i | 25* | i | i
COc1ccccc1N1CCN(c2ccc3ccccc3n2)CC1 | i | i | i | i
CN(Cc1ccccc1)C(=O)CSc1nc2c(c(C(F)(F)F)n1)CCc1ccccc1-2 | i | 25* | i | i
O=C(NCc1ccccc1)c1cccc(COc2ccc(Cl)cc2)c1 | i | 25* | i | i
CC1(c2ccc(OC(F)F)cc2)NC(=O)N(CC(=O)Nc2ccc(OC(F)F)cc2)C1=O (stereo not given) | -14* | i | i | i
O=C(CSc1ccc2nnc(-c3ccccc3)n2n1)N1CCCCC1 | i | i | i | i
CC(OC(=O)Cn1cnc2c1c(=O)n(C)c(=O)n2C)C(=O)NC1CCCCC1C (stereo not given) | i | i | i | i
Cc1cccc(NC(=O)C2CCN(S(=O)(=O)c3c(C)c(C)cc(C)c3C)CC2)n1 | i | 100* | i | i
Cc1ccc(-c2nn(-c3ccc(F)cc3)cc2C(=O)N2CCN(C3CCS(=O)(=O)C3)CC2)cc1 (stereo not given) | -37* | nt | nt | nt
CN(c1ccccc1)S(=O)(=O)c1cccc(NC(=O)Cc2n[nH]c(=O)c3ccccc23)c1 | i | nt | nt | nt
Brc1ccccc1OCCCCn1cnc2ccccc21 | i | 100* | i | i
COc1ccc(C(=O)NCCNC(=O)c2cc(OCC(F)(F)F)ccc2OCC(F)(F)F)cc1 | i | i | i | i
Cc1ccc(S(=O)(=O)NCc2c(Cl)cccc2Oc2ccccc2)cc1 | i | 100* | i | i
CCOC(=O)CCC(=O)NNC(=O)c1ccc(NC(=O)c2ccccc2)cc1 | -6.8* | i | i | i
Cc1ccc(S(=O)(=O)N2CCN(Cc3cc(C(C)(C)C)ccc3O)CC2)cc1 | i | i | i | i
CCCc1cc(=O)oc2c3c(cc(OCC(=O)NCCCn4ccnc4)c12)OC(C)(C)CC3 | i | i | i | i
Cn1c(=O)c2c(SCC(=O)N3CCOCC3)nc(-c3ccccc3F)nc2n(C)c1=O | i | i | i | i
CC(=O)Nc1nc2cccc([N+](=O)[O-])c2s1 | i | i | i | i
Cc1cc(NC(=O)COC(=O)C2CCN(C(=O)c3ccc(Cl)cc3)CC2)no1 | i | i | i | i
C#CCOCCOCCOCCNc1nc(N2CCN(C(=O)CCCCCCCCCCNC(=O)[C@H]([C@@H](C)CC)n3cc(CCCCN=C(N)N)nn3)CC2)nc(N2CCN(C(=O)CCCCCCCCCCNC(=O)[C@@H]([C@H](C)O)n3cc(C)nn3)CC2)n1 | -25* | 25* | i | i
SMILES | ANO1 activ | TMEM16A inh | CHT PAM | CHT inh
CN(C)c1ccc(O)c2c1CC1CC3[C@@H](N(C)C)C(=O)C(C(N)=O)C(=O)[C@]3(O)C(=O)C1C2=O (stereo not given in full) | -9.4* | nt | nt | nt
COc1ccc(OC)c(/C=N\NC(=O)CSc2nnc(CCCc3ccc(OC)c(C)c3)o2)c1 | i | 100* | i | i
CCOC(=O)C1(Cc2ccccc2C(F)(F)F)CCN(CCCn2cccn2)CC1 | -6.6* | i | i | i
C/C(N)=C(/C#N)C(=O)CN1C(=O)NC(Cc2c[nH]c3ccccc23)C1=O (stereo not given) | i | i | i | i
Cn1c(=O)[nH]c(=O)c2c1nc(NN)n2CCOc1ccccc1 | i | i | i | i
COc1ccc2cc(C(=O)C3CCCN(C(=O)c4cncs4)C3)ccc2c1 (stereo not given) | i | i | i | i
O=C(COC(=O)c1ccc(O)cc1)Nc1cccc(S(=O)(=O)NC2=NCCC2)c1 | -31* | nt | nt | nt
N=c1c2c(n(Cc3ccc(F)cc3)c3c1CCC3)CCCC2 | i | i | i | i
